This is one part of a sample in which hits are shown more often than they occur.
ID4 SMM: binds human ID4 protein on microarray; 31,000 tested, 1.2% active; P47928; small molecule microarray, Flag-ID4 binding, fluorescence F/B; calls only; AID 624137; call rule not given here;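 further: a binder raises fluorescence above local background on the spot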
Target sequence (P47928 whole entry, looked up): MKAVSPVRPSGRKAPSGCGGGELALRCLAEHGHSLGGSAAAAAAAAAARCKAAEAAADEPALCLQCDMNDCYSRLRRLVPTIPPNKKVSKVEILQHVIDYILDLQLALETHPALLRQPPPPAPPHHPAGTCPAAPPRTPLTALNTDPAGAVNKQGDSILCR
Calls only; – = inactive; + = active, no number.

SMILES	ID4 SMM
Cc1c(C(=O)C2C(=O)C(=O)N(Cc3cccnc3)C2c2ccccn2)cnn1-c1ccccc1 (stereo unspecified)	+
O=C(Cn1c2ccccc2n2nc(-c3ccccc3)nc12)c1cccs1	–
O=C(Nc1ccccc1[N+](=O)[O-])c1cc(S(=O)(=O)Nc2ccccc2)c(Cl)cc1Cl	–
CN1CCN(C2=Cc3ccccc3Oc3ccc(Cl)cc32)CC1	–
C[C@@H]1CN([C@H](C)CO)C(=O)c2cc(NC(=O)CCCN(C)C)ccc2O[C@@H]1CN(C)C(=O)Nc1cccc2ccccc12	–
CCOC(=O)c1c(NC(=S)NCc2cc(C)n(C)n2)sc2c1CCCC2	–
CN(CC(=O)Nc1ccccc1[N+](=O)[O-])S(=O)(=O)c1ccc(Br)cc1	–
C[C@@H]1CN([C@H](C)CO)C(=O)c2cc(C3=CCCCC3)cnc2O[C@H]1CN(C)Cc1ccncc1	–
O=C1C(=O)N(Cc2ccco2)C(c2cccs2)C1C(=O)c1cccs1 (stereo unspecified)	–
COc1cccc(C(=O)COc2cccc(NC(=O)c3ccc([N+](=O)[O-])cc3)c2)c1	–
CCOC(=O)c1c(NC(=O)c2ccc(C)c(S(=O)(=O)N3CCCCCC3)c2)sc(C)c1C	–
CN(C)C(=O)[C@]1(CCS(=O)(=O)c2ccccc2)N=C(c2ccc(OCCCO)cc2)O[C@@H]1c1ccccc1	+
C[C@@H]1CN([C@H](C)CO)C(=O)c2cc(C3=CCCCC3)cnc2O[C@H]1CN(C)Cc1ccc(C(=O)O)cc1	+
COC(=O)CNC(=O)c1cc2cc(Cl)ccc2oc1=O	–
CC(=O)c1cccc(NC(=O)CSc2nc(-c3ccccc3)c(-c3ccccc3)o2)c1	–
CC(=O)c1cccc(NC(=O)CN2C(=O)COc3ccc(Cl)cc32)c1	–
COc1cc(-c2nnc(SCC(=O)c3ccc(-c4ccccc4)cc3)n2C)cc(OC)c1OC	–
Cc1ccnc(NC(c2cccc(F)c2)c2ccc3ccc(C)nc3c2O)c1 (stereo unspecified)	–
N#Cc1c(NC(=O)Cn2c(=O)oc3ccccc32)sc2c1CCC2	–
Cc1cc(-c2ccccc2)nc(SCC(=O)O)n1	–
O=C(NC1CCN(Cc2ccccc2)CC1)c1ccc(NS(=O)(=O)c2cccs2)cc1	+
Cc1c(Cl)cccc1NC(=O)Nc1cccc(Cn2cccn2)c1	–
O=C(O)CNc1ncnc2oc(-c3ccccc3)c(-c3ccccc3)c12	–
C[C@H](CO)N1C[C@H](C)[C@@H](CN(C)Cc2cncnc2)Oc2ncc(C#Cc3ccccn3)cc2C1=O	+
O=C(CCCN1C(=O)c2ccccc2C1=O)Nc1ccc2ccccc2c1	–
SMILES	ID4 SMM
O=C(Nc1cccc(O)c1)c1cc(S(=O)(=O)N2CCOCC2)ccc1Cl	–
COc1ccc(C(=O)NCc2n[nH]c(=S)n2C)cc1OC	–
O=C(CSc1nc(O)cc(=O)n1-c1ccccc1)Nc1ccc2ccccc2c1	–
O[C@]12CO[C@H](c3ccc4c(c3)OCO4)[C@H]1CO[C@@H]2c1ccc2c(c1)OCO2	–
CCOc1ccc(NC(=O)Cn2cnc3sc(C(N)=O)c(C)c3c2=O)cc1	–
COc1ccc(CN(C)C[C@@H]2Oc3ccc(NC(=O)Cc4cn(C)c5ccccc45)cc3C(=O)N([C@@H](C)CO)C[C@@H]2C)cc1	+
COc1cccc2cc(-c3nnc(SCC(=O)c4ccccc4)n3C)oc12	–
CCOc1ccc2ccccc2c1C(=O)NCc1ccco1	–
Cc1ccc(-c2cnc3c(c2)C(=O)N([C@@H](C)CO)C[C@H](C)[C@@H](CN(C)C)O3)cc1	–
O=S(=O)(N[C@@H]1CCCN(Cc2ccc(OCCO)cc2)C1)c1ccc(Cl)cc1	+
CCCCN(C)S(=O)(=O)c1ccc(C)c(-c2nnc3c4ccccc4c(C)nn23)c1	–
O=C(NCCSc1nc2cc(C(F)(F)F)ccc2s1)C12CC3CC(CC(C3)C1)C2	–
CC(C)OC(=O)c1cn(Cc2c(F)cccc2F)c2sc(-c3ccc(NC(=O)C(C)C)cc3)c(CN(C)Cc3ccccc3)c2c1=O	+
CC(C)C[C@@H]1NC(=O)[C@@H]2C[C@H](C(=O)NCCCCCCN(C)C)[C@H](c3ccc(O)cc3)N2C1=O	–
CNC[C@H]1Oc2ncc(-c3ccc(OC)cc3)cc2C(=O)N([C@H](C)CO)C[C@H]1C	–
CCCN(C)C[C@H]1Oc2ncc(-c3cccc(C(=O)N(C)C)c3)cc2C(=O)N([C@H](C)CO)C[C@H]1C	–
CC(=O)Nc1ccc(-n2c(CCC(=O)O)ccc2-c2ccc(C)cc2)cc1	+
O=C1CC2(CCCC2)CC(=O)N1CCCCN1CCN(c2ncccn2)CC1	–
COC(=O)CNC(=O)c1cn(-c2ccccc2)nc1-c1cccc(Br)c1	–
O=C1c2ccccc2C(=O)N1CCc1nc2ccccc2c(=O)n1-c1nc2ccccc2s1	–
O=C(CCCN1C(=O)c2ccccc2C1=O)Nc1cccc(Cl)c1	–
CCOC(=O)c1c(NC(=O)CSc2nnc3ccc4ccccc4n23)sc(C)c1C	–
CCn1c(SCC(=O)Nc2ccc(C)cc2C)nnc1-c1cccs1	–
Cc1ccc2c(c1)c1nnc(SCCN3CCCCC3)nc1n2C	–
Cn1c2ccccc2c2nnc(SCCN3CCCCC3)nc21	+
SMILES	ID4 SMM
CCOC(=O)C1=C(Cn2ccc(C(F)(F)F)n2)NC(=O)NC1c1cc(C)ccc1C (stereo unspecified)	–
C[C@@H]1CN([C@@H](C)CO)C(=O)c2cc(NC(=O)CCCN(C)C)ccc2O[C@H]1CN(C)C(=O)Nc1cccc2ccccc12	+
O=C(Nc1sc2c(c1C(=O)NCc1cccnc1)CCCC2)c1ccc(Cl)cc1	–
COc1ccc(NC(=O)C(C)N(c2ccc(C)c(C)c2)S(C)(=O)=O)cc1Cl (stereo unspecified)	–
C[C@@H]1CCCCO[C@H](CN(C)S(=O)(=O)c2cn(C)cn2)[C@H](C)CN([C@H](C)CO)C(=O)c2cc(NS(C)(=O)=O)ccc2O1	+
O=C(CSc1nnc(-c2ccco2)n1-c1cccc2ccccc12)Nc1ccc(C(=O)O)cc1	+
Cc1c(Cl)cccc1NC(=O)CN1CCC(C(N)=O)(N2CCCCC2)CC1	–
COc1cc(Cl)c(C)cc1NC(=O)CN(C)S(=O)(=O)c1ccccc1	–
CCOC(=O)c1c(NC(=O)c2cc(S(=O)(=O)N3CCOCC3)ccc2OC)sc2c1CCC2	–
O=c1c(F)cn(CC2CC(c3ccccc3)=NO2)c(=O)n1CC1CC(c2ccccc2)=NO1 (stereo unspecified)	–
COc1ccc(Cl)cc1NC(=O)C(C)n1cc([N+](=O)[O-])cn1 (stereo unspecified)	–
COc1cc2nccc(Oc3ccc(NC(=O)Nc4ccc(F)cc4F)c(F)c3)c2cc1OC	+
CCCn1nnc(NC(=O)COc2ccc(C)cc2)n1	–
COc1ccc(-c2nc(Nc3nc(C)cc(C)n3)n[nH]2)cc1OC	+
COc1cccc(S(=O)(=O)N2CCCC2C(=O)O)c1 (stereo unspecified)	–
CCN1CCN(C(=O)C2CCCN2S(=O)(=O)c2cccc3nsnc23)CC1 (stereo unspecified)	–
Cc1cc(C)c(S(=O)(=O)NCC(=O)Nc2cccc(Cl)c2Cl)c(C)c1	–
C[C@@H]1CCCCO[C@@H](CN(C)S(=O)(=O)c2cn(C)cn2)[C@@H](C)CN([C@H](C)CO)C(=O)c2cc(NS(C)(=O)=O)ccc2O1	–
Cc1cc(C)nc(SCC(=O)Nc2cccc(C(=O)O)c2)n1	+
CSc1cccc(NC(=O)CN(c2ccc(F)c(Cl)c2)S(C)(=O)=O)c1	–
Cc1c(C(=O)C2C(=O)C(=O)N(Cc3cccnc3)C2c2cccs2)cnn1-c1ccccc1 (stereo unspecified)	–
CNC[C@@H]1Oc2c(NC(=O)c3cnccn3)cccc2C(=O)N([C@H](C)CO)C[C@H]1C	–
O=C(C1=C[C@@H](c2ccc(C(F)(F)F)cc2)C[C@@H](OCCCCO)O1)N1CCN(Cc2ccc3c(c2)OCO3)CC1	–
CSc1cc(-c2nccs2)[nH]n1	–
C[C@@H]1CN([C@@H](C)CO)C(=O)c2cc(NS(C)(=O)=O)ccc2O[C@H]1CN(C)C(=O)Nc1ccccc1	–
CC(C(=O)Nc1cccnc1)N(c1ccc(Oc2ccccc2)cc1)S(C)(=O)=O (stereo unspecified)	–
C[C@H]1CCCCO[C@H](CN(C)C(=O)Nc2ccccc2)[C@@H](C)CN([C@@H](C)CO)C(=O)c2cc(NS(C)(=O)=O)ccc2O1	–
